Shown are actives, neighbours in structure and some others; about 8% of the full set was active somewhere.
TSHR antagonist: human thyrotropin receptor antagonism. P16473. 330,000 compounds, 0.2% hits. AID 504810. activity change, negative = inhibition, % at 11.5 µM. TSHR-expressing cells, TSH-stimulated cAMP HTRF, 2 h; hits give low values;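 active = activity change below a set negative limit, meaning inhibition stronger than a set level, cut at about -70% in these data; inconclusive = activity change between two set negative limits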
Target sequence (P16473 whole entry, looked up): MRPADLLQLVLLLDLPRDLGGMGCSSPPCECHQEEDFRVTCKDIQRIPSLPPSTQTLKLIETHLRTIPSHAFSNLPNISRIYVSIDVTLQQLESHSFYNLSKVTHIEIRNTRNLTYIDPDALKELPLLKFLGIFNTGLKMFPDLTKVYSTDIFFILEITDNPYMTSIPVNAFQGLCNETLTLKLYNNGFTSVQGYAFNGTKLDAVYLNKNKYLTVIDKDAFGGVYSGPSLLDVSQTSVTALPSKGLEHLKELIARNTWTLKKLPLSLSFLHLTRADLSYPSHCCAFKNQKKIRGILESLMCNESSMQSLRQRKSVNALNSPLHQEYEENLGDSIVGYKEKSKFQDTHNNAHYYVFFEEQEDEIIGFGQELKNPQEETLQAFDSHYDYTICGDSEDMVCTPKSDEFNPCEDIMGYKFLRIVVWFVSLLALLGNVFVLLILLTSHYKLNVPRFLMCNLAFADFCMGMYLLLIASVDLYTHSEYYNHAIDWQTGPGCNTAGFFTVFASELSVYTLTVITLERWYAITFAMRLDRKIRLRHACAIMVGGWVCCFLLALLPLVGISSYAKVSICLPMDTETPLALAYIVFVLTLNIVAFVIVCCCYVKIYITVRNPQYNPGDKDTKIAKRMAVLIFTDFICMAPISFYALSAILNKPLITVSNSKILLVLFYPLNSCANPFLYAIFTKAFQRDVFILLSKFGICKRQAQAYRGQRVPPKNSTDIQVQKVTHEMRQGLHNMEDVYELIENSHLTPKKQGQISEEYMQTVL
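Cell-based HTRF cAMP assay; TSHR cells + compound, TSH EC80 (4nM final), 2 h, 37 deg C. Lysis with anti-cAMP cryptate and cAMP-d2, 30 min RT, read 665/620 nm.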
RORg inh: ROR gamma (mouse) transcription inhibition. Drosophila S2 Gal4-RORgamma UAS-luciferase reporter, 20 h. Potency, µM (series often up to 53.6 µM), without a hit: at the highest dose activity change, negative = inhibition, hits mostly inhibitors. 310,000 compounds, 5.4% hits. AID 2551; note: potency is the fitted concentration of half-maximal effect; nearly all actives have a fitted effect of over 60% in size
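ROR gamma transcriptional activity was tracked as Gal4-UAS luciferase output in stably transfected Drosophila Schneider cells, with compound added 1 hr before 700 uM copper sulfate induction and a 20 hr ambient-temperature incubation.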
ELG1 DNA repair: blocks ELG1-dependent DNA repair in HEK293T cells; 330,000 compounds, 2.3% hits; HEK293T ELG1-luciferase reporter, luminescence, 16 h; DNA damage induced by 5-fluorouridine; Potency, µM (series often up to 46.1 µM), for inactives: at the highest dose activity change, negative = inhibition, actives largely listed as inhibitors; note: potency is the fitted concentration of half-maximal effect; nearly all actives have a fitted effect of over 55% in size
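Reporter activity after DNA damage by 5-fluorouridine is monitored. Compound-treated cells incubate 16 hr at 37 °C, then ONE-Glo is added for 30 min before luminescence reading.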
FBPA coupling cs: coupling enzyme interference in Giardia aldolase counter-screen; coupling enzyme system counterscreen, AmpLite Red fluorescence; activity change, negative = inhibition, % at 58.2 µM, hits read low; 290,000 compounds, 0.67% hits; in the data active = activity change below about -30%
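Fluorescence at 525 nm excitation and 598 nm emission measured inhibition of the coupled detection system without aldolase. Compounds (at 57.5 uM final) were preincubated 10 min at room temperature with coupling enzyme reagent before a 20 min substrate/AmpLite Red step.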
Gal4-VP16 FLuc: inhibits Gal4-VP16 luciferase reporter, ROR gamma counter-screen; Drosophila S2 Gal4-VP16 UAS-luciferase, luminescence, 20 h; Potency, µM (top dose mostly 53.6 µM), inactives show at the highest dose activity, negative = inhibition, most hits filed as inhibitors; 310,000 compounds, 3.5% hits;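 note: Gal4-VP16 expression switched on by copper sulfate through the metallothionein promoter; potency is the fitted concentration of half-maximal effect; nearly all actives have a fitted effect of over 50% in size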
Active calls of the source: *; ? = inconclusive; / = no result given; ! = not active in a repeat; [ ] = another dose, or the depositor's remark. Unless noted, calls come from the whole dose curve; as a rule, active = well fitted curve in the direction sought with a large enough effect; inconclusive = small, poorly fitted or top-dose-only effect, or another doubt; inactive = no such curve, though single readings can be large; an effect the other way counts as inactive or inconclusive. % is set by controls: 0 for no effect and ±100 for the full control effect.

SMILES | TSHR antagonist | RORg inh | ELG1 DNA repair | FBPA coupling cs | Gal4-VP16 FLuc
O=C(N/N=C1\CC2CC=CC12)c1ccc(COc2ccccc2)cc1 (stereo unspecified) | 9.9 | 5.01µM* | 1.7% | -11.8 | 5.01µM*
COc1ccc(CNC(=O)c2ccc3ccccc3n2)cc1OC | -26.5 | ? | 16.4µM* | 3.5 | ?
O=C(COC(=O)c1ccc(Br)o1)Nc1ccc(Br)cc1 | 48.4 | / | 12.2% | / | /
O=C(NC[C@@H](O)CO)c1c(I)c(C(=O)NC[C@@H](O)CO)c(I)c(N(CCO)C(=O)CO)c1I | / | 4.0%[2.98 µM] | / | 3.8 | -10.5%[17 µM]
O=C1CCc2cc(S(=O)(=O)Nc3ccc(F)cc3)cc3c2N1CC3 | 6.8 | / | ? | / | /
Cc1ccc(S(=O)(=O)/N=C(/NC(=S)Nc2cccc(C)c2)c2ccccc2)cc1 | -1.4 | ? | 25.4% | 0.8 | 12.6µM*
C=CCc1ccccc1OCC(O)CNC(=O)c1ccccc1C(=O)O (stereo unspecified) | 5.6 | 3.9% | 5.7% | 4.1 | -3.7%
COc1ccc(NC(=O)c2sc3ncn(CC(=O)N4CCN(c5ccccn5)CC4)c(=O)c3c2C)c(OC)c1 | 7.2 | -14.4% | ? | / | -3.2%
N#CCCn1c(=O)c(-c2cccs2)nc2cnc(OCc3ccccc3)nc21 | / | -44.4% | / | 1.0 | 2.5%
CC(C)Cc1nnc(NC(=O)CC(=O)Nc2ccccc2C(=O)O)s1 | 6.7 | 20.3% | ? | 11.9 | 10.6%
CCc1ccccc1NC(=S)N(Cc1cccs1)C1CCCC1 | -5.3 | 11.2µM* | -4.6% | -2.1 | 14.8%[10 µM]
O=[N+]([O-])c1ccc2c(c1)S(=O)(=O)C=C2 | -13.7 | 0.631µM* | / | -2.5 | ?
C=C1C(CCl)(CCl)C2(Cl)C(Cl)C(Cl)C1(Cl)C2(Cl)Cl (stereo unspecified) | / | -2.5% | / | / | -29.4%
Cc1ccc2c(c1)NC(=O)C(CC(=O)Nc1ccc(Br)c(C)c1)O2 (stereo unspecified) | -7.6 | 3.0% | -1.1% | 3.2 | -2.5%
COC(=O)c1cc(-c2cc(OC)ccc2OC)nc2c1c(=O)n(C)c(=O)n2Cc1ccccc1 | -6.1 | -0.8% | 9.2µM* | -1.6 | -17.2%
CCSc1nc2ccccc2n1C(=O)/C=C/c1ccc(OC)c(OC)c1 | 5.5 | 7.08µM* | ? | 2.8 | ?
COc1ccc(-c2csc(NC(=O)C3CCN(C(=O)c4ccc(F)cc4)CC3)n2)cc1OC | -21.5 | / | 14.6µM* | 0.8 | /
COCCOc1cc(Nc2nnc(C(F)(F)F)s2)c(Cl)cc1Cl | 19.1 | 0.0% | 6.51µM* | 3.8 | -5.1%
O=C(O)COc1ccc(/C=C/C(=O)c2ccc3ccccc3c2)cc1 | 3.2 | 1.58µM* | 0.0% | 4.5 | ?
Cc1cc(C)c(C)c(S(=O)(=O)ON2C(=O)c3ccccc3C2=O)c1C | 1.2 | ? | ? | / | 12.6µM*
COc1ccc(CCNC(=O)c2ccccc2NC(=O)CN2CCN(c3ccccc3O)CC2)cc1 | 0.8 | / | 5.17µM* | / | /
C=CCn1c(SCC(=O)Nc2c(C)n(C)n(-c3ccccc3)c2=O)nc2ccccc2c1=O | 27.9 | / | -6.2% | / | /
CCCN1CNC(=S)N(c2cccc(C)c2C)C1 | 18.0 | 10µM* | -10.2% | / | ?
COc1cc(C(=O)Nc2nc3ccccc3[nH]2)ccc1OC(F)F | -7.7 | 5.01µM* | ? | -2.5 | 7.94µM*
Cc1ccc(S(=O)(=O)N(C)CC(=O)N2CCN(Cc3ccccc3)CC2)cc1 | 36.5 | 33.9% | ? | / | -1.0%
SMILES | TSHR antagonist | RORg inh | ELG1 DNA repair | FBPA coupling cs | Gal4-VP16 FLuc
Cc1ccc(OCCNC(=O)c2cncc(Br)c2)cc1C | 1.1 | 18.6% | 7.4% | 1.1 | -2.3%
O=c1[nH]c2ccc(Cl)cc2c(O)c1-c1ccccc1 | 19.7 | 0.7% | ? | 4.1 | -10.2%
CCN(C(=O)c1cc2c(=O)n3ccccc3nc2n1C)C1CCCCC1 | -122.7* | 4.8% | 0.9% | / | -4.6%
Cc1ccc(C(=O)Nc2ncc(Cc3ccccc3)s2)o1 | -4.8 | 11.2µM* | ? | 2.8 | ?
Cc1ccsc1C1Nc2ccc3ncccc3c2C2=C1C(=O)CC(C)(C)C2 (stereo unspecified) | -17.6 | ? | 12.3% | -31.2* | -21.3%
O=C(NCc1cccs1)C1CCCN1C(=O)Nc1ccccc1Cl (stereo unspecified) | -0.5 | -42.7% | 10.3% | -1.3 | 10.6%
O=C(Nc1nnc(-c2ccc(Cl)cc2)o1)C1CCCCC1 | -9.5 | -1.5% | 3.9% | 3.3 | -9.2%
COc1ccc(C2C(C(=O)c3ccccc3)=C(C)Nc3nc4ccccc4n32)c(OC)c1 (stereo unspecified) | -0.3 | 6.31µM* | ? | -0.7 | -1.6%
Brc1cc(Oc2cc(Br)c(Br)c(Br)c2Br)c(Br)c(Br)c1Br | / | -18.9% | / | / | -8.9%
Cn1cccc1C(=O)N1CCC[C@@]2(CCN(c3ccncc3)C2)C1 | / | -10.9% | / | 1.8 | -8.4%
CCN(CC)C(=O)C1CCCN(C(=O)c2oc3ccc(C)cc3c2C)C1 (stereo unspecified) | -11.6 | 0.1% | 22.4% | / | 27.5%
COc1ccccc1C/C(N)=N/OC(=O)/C=C/c1ccccc1 | -12.9 | 5.62µM* | 12.9% | 0.6 | -25.9%
CC(=O)c1c(C)[nH]c(C(=O)Nc2cccc(C(F)(F)F)c2)c1C | -7.5 | ? | ? | -2.9 | -2.2%
CCc1cc(C(N)=S)ccn1 | 2.5 | 17.2% | -15.0% | 4.0 | -3.9%
COc1ccc(-n2c(CCc3ccccc3)nnc2SCC(=O)c2ccc(Cl)cc2)cc1 | 13.4 | 4.1% | ? | -0.6 | ?
Cc1ccc(S(=O)(=O)c2nc(S(=O)(=O)c3ccccc3)sc2N2CCN(C)CC2)cc1 | 1.3 | 19.3% | ? | -1.9 | 3.4%
CC(=O)c1cccc(NC(=O)CC2S/C(=N/N=C3CCCCCC3)NC2=O)c1 (stereo unspecified) | -5.1 | 10µM* | -6.9% | 1.7 | -25.5%
COCCN1C=C2C(=O)C(C)(OC(=O)c3cccs3)C(=O)C=C2C=C1CCCC(=O)OC (stereo unspecified) | 6.0 | -3.7% | 6.3% | -35.0*! | -1.6%
O=C(c1ccc(S(=O)(=O)N2CCCCC2)cc1)N1CCN(CCN2C(=O)c3cccc4cccc(c34)C2=O)CC1 | 4.1 | 15.7% | 3.26µM* | 0.1 | ?
CCc1cc(C(=O)N/N=C/c2ccc(O)cc2O)c2ccccc2n1 | -13.2 | 11.2µM* | ? | / | ?
CS(=O)(=O)c1nc(-c2ccccc2)cc(C(F)(F)F)n1 | -47.0 | 0.501µM* | ? | 2.7 | 1.58µM*
S=c1[nH]nc(CCc2ccccc2)n1-c1ccc(Cl)cc1 | -1.5 | 1.78µM* | 3.0% | 7.9 | ?
COC(=O)Cn1c(CCS(=O)(=O)c2ccc(Cl)cc2)nc2ccccc21 | 2.9 | 3.55µM* | -12.0% | -0.1 | 3.7%
